Assay outcomes: PubChem BioAssay, Broad Institute
In the library only some 3% were active in any assay of this set; here they are far more common.
C2C12 statin = protects C2C12 myotubes from simvastatin toxicity; actives 0.78% (n = 330,000); AID 602340; ATP luminescence, 48 h; scaled: DMSO 0, geranylgeraniol control 100; rescue of ATP level, % at 7.49 µM;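 active = mean ATP rescue above about 67%, or every replicate alone reaching that limit, limit read from the data, passing the limit was not always enough; inconclusive = no clear call, values can overlap the other calls; inactive = mean under the limit and some replicate under it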;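 also: myotubes were challenged with 10 µM simvastatin during compound exposure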
MITF TRPM1 HTS = increases MITF-driven TRPM1 promoter luciferase signal; SK-MEL-5 TRPM1-promoter luciferase, 24 h; % of positive control, neutral wells = 0; activation, % at 12.5 µM; actives 0.75% (n = 300,000);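 active = mean activation of at least 80% with every replicate also reaching 80%; inconclusive = mean reaches 80% but some replicate falls short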;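 also: 0% = neutral control wells and 100% = parthenolide positive control wells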
Wnt bcat act = activates Wnt/beta-catenin signaling in a reporter cell assay. actives 1.2% (n = 300,000). AID 743398. activation, % at 9.35 µM. activator, plate reader; in the data active = activation above about 30%, passing the limit was not always enough; inconclusive = no clear call, values can overlap the other calls;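 also: 0% = neutral control wells and 100% = positive control wells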
esBAF inh = inhibitors of esBAF chromatin remodeling in mouse ES cells | Bmi1-luciferase knock-in reporter, 24 h; 100% = twice the neutral-well signal | reporter increase, % at 12.5 µM | actives 2% (n = 350,000) | AID 602393; in the data active = activation above about 40%; inconclusive = no clear call, values can overlap the other calls;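 also: 0% = median of the plate's neutral control wells and 100% = double that signal; a rise in the Bmi1 reporter signal indicates esBAF inhibition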
* = called active by the depositor; ? = inconclusive; . = no result given.

SMILES | C2C12 statin | MITF TRPM1 HTS | Wnt bcat act | esBAF inh
N=C(N)c1ccc(OCCCCCOc2ccc(C(=N)N)cc2)cc1 | -136 | -9 | -15 | -11
Cc1ccc(Cc2nnc3n(-c4ccccc4)nc(C(=O)c4ccccc4)n3c2=O)cc1 | 91* | -6 | -17 | -9
COc1cccc(C(=O)Nc2cccc(-c3nc4ncccc4o3)c2C)c1 | -23 | -2 | . | -5
COc1ccc2c(c1)CCc1c-2n[nH]c1C(=O)NCCC(C)C | -29 | 55 | 31* | 2
COc1ccc(/C=N/NC(=O)Cc2cccs2)cc1 | 4 | . | 25 | 59*
C[C@H](CO)N1C[C@H](C)[C@H](CN(C)CC2CC2)Oc2c(NS(=O)(=O)c3ccccc3)cccc2C1=O | 1 | . | . | 7
CCC(Oc1ccccc1)C(=O)Nc1nc2ccccc2[nH]1 (stereo unspecified) | 3 | 41 | 7 | 53*
COCCNC(=O)C[C@@H]1CC[C@H]2[C@H](COc3ccc(NC(=O)Nc4ccccc4)cc3C(=O)N2C)O1 | 9 | . | . | 10
O=C(COc1cccc2cccnc12)Nc1nccs1 | -2 | . | 53* | 29
CCC(=O)Nc1ccc2c(c1)C(=O)N(C)[C@@H]1CC[C@H](CC(=O)N[C@@H](C)c3ccccc3)O[C@H]1CO2 | -9 | . | . | -7
Cc1ccc(C(=O)Nc2ccc(OCc3ccccc3)cc2)s1 | -8 | 61 | -3 | 32
CC(C)COc1cc(=O)[nH]c(SCC(C)C)n1 | 148* | -18 | -1 | 5
COc1cccc(/C=C2/NC(=O)N(CC(=O)Nc3ccc(C)cc3)C2=O)c1OCc1cccc(C(=O)O)c1 | -2 | 8 | 0 | 2
O=C(CCN1C(=O)/C(=C/c2ccco2)SC1=S)Nc1ccc(O)cc1C(=O)O | 2 | 6 | 2 | -5
Cc1ccc(/C=C/C(=O)NCCCc2ccccc2)cc1 | . | 2 | 4 | .
CCCC(=O)Nc1ccc2c(c1)C(=O)N(C)C[C@H](OC)[C@H](C)CN(C(C)=O)[C@H](C)CO2 | 0 | . | . | -3
Cc1ccc(Cc2cnc(NC(=O)c3cccs3)s2)cc1 | -11 | 64 | . | 72*
O=C(CSc1nncs1)NCCNC(=O)CSc1nncs1 | -13 | -3 | -4 | -7
Fc1ccc(N2CCN(c3cnc4ccccc4n3)CC2)cc1 | 13 | 61 | 42* | 11
C[C@@H]1CCCCO[C@H](CN(C)S(=O)(=O)c2ccc(F)cc2)[C@@H](C)CN([C@H](C)CO)C(=O)c2cc(NC(=O)c3ccccc3)ccc2O1 | . | . | . | 3
CC(Sc1ccccc1)C(=O)NCCc1ccccc1 (stereo unspecified) | 21 | . | 5 | 63*
C[C@H](CO)N1C[C@H](C)[C@@H](CN(C)C(=O)CCCN(C)C)OCCCC[C@H](C)Oc2ccc(NC(=O)Nc3ccc(C(F)(F)F)cc3)cc2C1=O | 90* | . | . | 1
Cc1cccc(-c2nnc(NC(=O)c3cccs3)s2)c1 | 3 | 44 | 28 | 47*
C[C@H](CO)N1C[C@H](C)[C@H](CN(C)C(=O)NC2CCCCC2)Oc2ccc(NS(=O)(=O)c3cn(C)cn3)cc2C1=O | -21 | . | . | 7
CC(C)NC(=O)Nc1ccc2c(c1)C(=O)N([C@@H](C)CO)C[C@@H](C)[C@H](CN(C)CC1CCCCC1)OCCCC[C@@H](C)O2 | . | . | . | 0
SMILES | C2C12 statin | MITF TRPM1 HTS | Wnt bcat act | esBAF inh
Cc1ccc2cc3cc(C(=O)NC4CCCCC4)oc3nc2c1 | -18 | 44 | 13 | 47*
O=C(NC1CCCC1)c1cccc(Cl)c1 | . | 4 | -1 | .
Cc1cc(C)cc(NC(=O)C2CCN(C(=O)[C@@H]3Cc4ccccc4CN3)CC2)c1 | 12 | -11 | 2 | 4
CSc1ncccc1C(=O)OCC(=O)c1ccc(C)s1 | 6 | 10 | 16 | 58*
CCC(C(=O)N(C(C)C)C(C)C)c1ccccc1 (stereo unspecified) | 130* | 7 | 0 | -10
Cc1ccc(S(=O)(=O)N[C@@H]2CC[C@@H](CC(=O)N3CCC(Cc4ccccc4)CC3)O[C@@H]2CO)cc1 | 0 | . | . | 0
COc1ccccc1NC(=O)Nc1nc(CC(=O)Nc2ccc(N(C)C)cc2)cs1 | 9 | 15 | 5 | 51*
COc1ccc(NC(=O)N(C)C[C@H]2OCCCC[C@H](C)Oc3ccc(NC(=O)CCCN(C)C)cc3C(=O)N([C@H](C)CO)C[C@@H]2C)cc1 | . | . | . | -4
C[C@@H]1CN([C@@H](C)CO)C(=O)Cc2cc(NC(=O)Nc3ccc4c(c3)OCO4)ccc2O[C@H]1CN(C)C(=O)Nc1ccc(F)cc1 | 11 | . | . | 5
Cc1noc(C)c1NC(=O)Nc1cccc2c1O[C@H](CN(C)S(C)(=O)=O)[C@@H](C)CN([C@@H](C)CO)C2=O | . | . | . | -3
COc1ccc(-c2oc3ccccc3c(=O)c2OC(C)=O)cc1 | -6 | 46 | -4 | 75*
Cc1ccc(CNC(=O)c2cc(C)nn2-c2ccccc2)cc1 | 14 | -8 | -1 | -14
O=C1Cn2c(nc3ccccc32)-c2ccccc2N1 | -34 | 4 | . | 13
Cc1cccc(Nc2nc(CC(=O)O)cs2)c1 | 128* | 65 | -1 | 18
O=C(C[C@H]1C[C@@H]2c3cc(NC(=O)c4cccnc4)ccc3O[C@@H]2[C@@H](CO)O1)NCc1ccncc1 | -8 | . | . | -3
Cc1ccc(C(=O)Nc2ccnc(-c3cccnc3)n2)cc1 | . | 33 | 0 | .
CCOc1cc(C(=O)Nc2cc(C)ccc2OC)ccc1OCC(=O)N1CCCCC1 | 115* | 4 | -2 | 8
COc1ccc(/C=C2\CCn3c2nc2ccccc2c3=O)cc1OC | 7 | 94* | . | 43*
C[C@H](CO)N1C[C@H](C)[C@@H](CN(C)Cc2ccncc2)Oc2ccc(NS(=O)(=O)c3cn(C)cn3)cc2C1=O | 4 | . | . | -1
COc1ccccc1Cc1c(-c2ccc(C)cc2)nc2ccc(Br)cn12 | -11 | . | -2 | 9
O=C(NC1CCCCC1)c1cc(-c2cccs2)on1 | -30 | ? | 37* | 45*
Cc1ccc(S(=O)(=O)Nc2cccc3c2O[C@@H](CN(C)Cc2ccc(Cl)c(Cl)c2)[C@@H](C)CN([C@H](C)CO)C3=O)cc1 | -37 | . | . | -12
CC(C)Oc1cccc(-c2cc(C(=O)N3CCN(c4ncccn4)CC3)c3ccccc3n2)c1 | 32 | 51 | -6 | 60*
Cc1ccc2c(c1)c1cccc3c1n2CCN3CCC(N)=O | -11 | 76 | . | 75*
O=C(O)c1cc(-c2ccc(/C=C3\NC(=O)N(c4ccccc4)C3=O)o2)ccc1Cl | 2 | -1 | 9 | 6
SMILES | C2C12 statin | MITF TRPM1 HTS | Wnt bcat act | esBAF inh
COc1ccc(C2/C(=C(/O)c3ccccc3)C(=O)C(=O)N2CCO)cc1 (stereo unspecified) | 87* | 8 | . | 4
CCOc1cccc(CNc2ccc(O)cc2)c1OCc1ccccc1Cl | 108* | -9 | . | -11
C/C=C/c1ccc2c(c1)O[C@H](CN(C)Cc1ccccn1)[C@H](C)CN([C@H](C)CO)S2(=O)=O | 8 | . | . | 6
COC(=O)c1ccc(N2CCCCC2)c(N)c1 | -1 | 88* | 16 | 58*
CC1(C(=O)OCC(=O)c2c[nH]c3ccccc23)CC1(Cl)Cl (stereo unspecified) | -32 | 96* | . | 46*
Cc1ccc(Nc2nc(N)nc(CC#N)n2)cc1 | 10 | 71 | . | 69*
Cc1ccc(C(=O)NC2=NCCS2)cc1 | . | . | 50* | .
COc1ccc(NC(=O)Nc2cc(C)ccn2)cc1 | 24 | 9 | 44* | -67
CC(C)c1cn(CC[C@@H]2CC[C@@H](NS(=O)(=O)c3ccccc3)[C@H](CO)O2)nn1 | 8 | . | . | -3
O=C(CN1C(=O)NC2(CCCCCC2)C1=O)c1ccc(Cl)cc1 | -5 | 56 | 15 | 52*
